# Cruzain Triton: cruzain (T. cruzi) inhibition with detergent | P25779 | purified cruzain, Z-FR-AMC fluorescence, 0.01% Triton | Potency, µM, for inactives: max response, negative = inhibition, actives largely listed as inhibitors | 200,000 compounds, 0.43% hits | AID 1478;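 note: plate controls were neutral wells for no effect and buffer without enzyme for full effect; nearly all actives have a fitted effect of over 40% in size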
# Target sequence (P25779 123-467 limits assumed): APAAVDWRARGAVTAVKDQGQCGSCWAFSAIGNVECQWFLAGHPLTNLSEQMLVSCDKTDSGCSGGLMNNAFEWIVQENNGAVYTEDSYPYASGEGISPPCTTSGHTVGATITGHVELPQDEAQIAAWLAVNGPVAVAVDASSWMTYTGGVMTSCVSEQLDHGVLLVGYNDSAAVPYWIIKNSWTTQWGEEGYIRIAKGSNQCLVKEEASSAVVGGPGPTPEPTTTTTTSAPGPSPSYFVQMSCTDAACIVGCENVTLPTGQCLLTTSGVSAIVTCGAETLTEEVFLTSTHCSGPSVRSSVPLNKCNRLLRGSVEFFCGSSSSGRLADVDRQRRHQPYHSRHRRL
#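 In this qHTS format, compounds are incubated with 1.5 nM cruzain for 15 min at room temperature before 2 uM Z-FR-AMC is added. Release of AMC is followed at 360/450 nm, and progress is taken as the 60 s fluorescence difference.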
# Cruzain inh noDet: blocks cruzain activity in detergent-free assay. P25779. purified cruzain, Z-FR-AMC fluorescence, no detergent. Potency, µM, for the others: max response, negative = inhibition, hits mostly inhibitors. 200,000 compounds, 2.3% hits;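 note: plate controls were enzyme without inhibitor for no effect and buffer without enzyme for full effect; nearly all actives have a fitted effect of over 40% in size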
#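 Detergent-free condition (0.00005% Triton X-100) in acetate buffer pH 5.5 with DTT. 1.5 nM enzyme and compound were pre-mixed 15 min, then 2 uM Z-FR-AMC substrate added; reaction progress from fluorescence change between first and third reads (60 s).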
# * marks the source's active call; other numbers are inactive results; ? = inconclusive. Rows were chosen to be rich in hits. Some 2.4% of all compounds tested hit in one or more screens of this group. Calls come from the whole dose curve; as a rule, active = well fitted curve in the direction sought with a large enough effect; inconclusive = small, poorly fitted or top-dose-only effect, or another doubt; inactive = no such curve, though single readings can be large; an effect the other way counts as inactive or inconclusive. Potency is the fitted concentration of half-maximal effect.
SMILES,Cruzain Triton,Cruzain inh noDet
CCC(C(=O)NC1CCCCC1)n1c(SCc2cccc(C)c2)nc2ccncc21 (stereo unspecified),14.1µM*,?
Cc1ccc2[nH]c3c(NCc4ccco4)ncnc3c2c1,-26.9%,-22.9%
Cc1nn2c(=O)cc(COc3ccc(/C=C(\C#N)C(=O)Nc4ccc(F)cc4)cc3)nc2s1,-0.5%,-3.4%
COc1ccc(S(=O)(=O)N2CCCCC2)cc1,-2.0%,4.8%
COc1cccc(NS(=O)(=O)c2ccc3[nH]cc(C(=O)N(C)C4CCCCC4)c(=O)c3c2)c1,-0.4%,-0.3%
Cc1ccccc1-n1c(SCC(=O)N/N=C/C=C/c2ccccc2[N+](=O)[O-])nc2ccccc2c1=O,-0.9%,?
COc1cc2c3cc1Oc1cc(ccc1O)C[C@@H]1c4c(cc(OC)c(O)c4Oc4ccc(cc4)C[C@H]3[N+](C)(C)CC2)CC[N+]1(C)C,1.4%,16.2%
Cc1cc(C)cc(Nc2nc(-c3ccc(S(=O)(=O)N4CCCC4)cc3)cs2)c1,-1.7%,15.8µM*
Cc1cc(/C=C(\C#N)C(=O)Nc2ccc(Cl)cc2)c(C)n1-c1ccc(N2CCOCC2)c([N+](=O)[O-])c1,-6.5%,7.94µM*
CCc1ccc(C2CC(=O)Nc3c2c(=O)n(C)c2ncnn32)cc1 (stereo unspecified),-0.2%,3.2%
O=C(OCC(=O)c1ccc(Cl)cc1Cl)c1ccc2c(c1)C(=O)N(c1cccc3ncccc13)C2=O,6.4%,20µM*
C/C(=N\NC(=O)CNC(=O)C(c1ccccc1)c1ccccc1)c1ccccc1,4.6%,12.6µM*
O=C(Nc1ccc2nc(-c3ccco3)c(-c3ccco3)nc2c1)N1CCN(c2ccccn2)CC1,14.1µM*,2.51µM*
CC1Cc2ccccc2N1Cc1cc(=O)n2ccsc2n1 (stereo unspecified),-1.8%,?
Cc1ccc(C2c3[nH]c4ccccc4c3CCN2C(=O)CCc2ccccc2)cc1 (stereo unspecified),1.5%,?
O=C(NCCc1ccccc1)c1ccc([N+](=O)[O-])cc1,3.1%,-0.1%
Cc1ccccc1NCC(=O)N/N=C/c1c(C)c(C(=O)c2ccc(Cl)cc2)n2ccccc12,-9.3%,7.94µM*
C[C@@H]1CC2(OC(O)[C@]3(C)O[C@H]23)O[C@H]2C[C@@]3(C)[C@@H]4CC[C@H]5C(C)(C)C(O[C@@H]6OC[C@@H](O)[C@H](O)[C@H]6O)CC[C@@]56C[C@@]46CC[C@]3(C)[C@@H]12 (stereo partly specified),-0.4%,?
COc1cc(/C=N/NC(=O)c2cc(-c3cccn3C)n[nH]2)cc(OC)c1OC,-1.7%,5.8%
Cc1cc2cc3c(cc2nc1SCC(=O)Nc1nc(C)c(C)s1)OCO3,4.7%,31.6µM*
Cn1c(=O)n(C)c2cc(/C=N/NC(=S)NCc3ccccc3)ccc21,11.2µM*,?
COc1ccc(/C=C\c2onc(C)c2S(=O)(=O)N2CCC(C(=O)Nc3ccc(Cl)cc3)CC2)cc1,-3.4%,-29.9%
CCOC(=O)[C@]1(CC(=O)O)CCCC1=O,3.5%,-6.9%
COc1ccc(C(=O)Nc2ccccc2)cc1[N+](=O)[O-],-5.0%,-2.9%
Cc1cc(-c2nnc3n2N=C(c2ccc(-c4ccccc4)cc2)CS3)n[nH]1,-10.3%,25.1µM*
SMILES,Cruzain Triton,Cruzain inh noDet
COc1cccc(NC(=O)Cn2c(=O)n(Cc3ccc(F)cc3)c(=O)c3sc4ccccc4c32)c1,-2.7%,-14.7%
CCOC(=O)c1ccc(NC(=O)CSc2ncc(S(=O)(=O)c3ccc(C)c(Cl)c3)c(=O)[nH]2)cc1,28.2µM*,?
COc1cc(Cl)c(C)cc1NC(=O)C1CCCN(c2ncnc3onc(-c4ccc(F)cc4)c23)C1 (stereo unspecified),-4.9%,12.5%
COc1cc(OC)cc(C(=O)N2CCN(C(=O)COc3ccccc3)CC2)c1,-1.3%,6.8%
O=C(NCC1CC1)[C@H]1C[C@@H]1[C@H](NP(=O)(c1ccccc1)c1ccccc1)c1ccccc1,-2.3%,3.8%
O=C(NCCc1ccc(Cl)cc1)c1ccc2c(c1)N(Cc1ccccc1)CCS2,-5.0%,-24.3%
O=C(CSc1nnc(-c2ccco2)o1)c1ccc(F)c(F)c1,3.7%,-2.7%
O=C(Nc1cccc(Cl)c1)c1ccc2nc(CCc3ccccc3)oc2c1,-7.3%,5.6%
CC(C)(C)NC(=O)Cc1ccc(S(=O)(=O)N2CCCC2)s1,-5.7%,-4.0%
O=S(=O)(NCC(c1ccco1)N1CCN(c2ccccc2)CC1)c1ccccc1 (stereo unspecified),-4.2%,0.3%
Cc1sc(/C=C2\C(=O)ON=C2c2ccccc2)cc1Br,?,25.1µM*
O=C(Nc1ccc(N2CCCC2)cc1)c1ccc2ccccc2c1,-23.3%,15.8µM*
COc1ccc(C(=O)c2c(N)c(-c3nc(-c4ccc(OC)cc4)cs3)c3ccccn23)cc1,-2.4%,?
COc1ccc(CNC(=O)CSc2ncc(S(=O)(=O)c3ccc(Br)cc3)c(=O)[nH]2)cc1,-8.5%,?
Cc1ccc(-n2nc3c(c2NC(=O)/C=C\c2ccc4c(c2)OCO4)CSC3)c(C)c1,-6.2%,25.1µM*
